# Screening results from PubChem BioAssay.
# The list is not random: actives were taken first. Their share in the collection is about 11%.
# L3MBTL1 block = inhibitors of human L3MBTL1; 0.66% of 230,000 active; Potency, µM (titrated, usually from 57.1 µM), inactives show at the highest dose activity, negative = inhibition, usual class: inhibitors; Q9Y468; AlphaScreen L3MBTL1–H3K9me1 peptide binding; further: on the % scale 0 is the no-effect control and ±100 the full control effect; nearly all actives have a fitted effect of over 60% in size
#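 Displacement of a biotinylated histone H3(1-15) peptide monomethylated at Lys9 (75 nM) from L3MBTL1 (50 nM) was measured by AlphaScreen after a 30 min room-temperature compound incubation; cefsulodin titration served as intraplate control.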
# G9a inh = blocks human histone lysine methyltransferase G9a; Q96KQ7; G9a H3K9 monomethylation, AlphaScreen, 2 h; Potency, µM (doses to about 102 µM), without a hit: top-dose activity, negative = inhibition, hits mostly inhibitors; 8.8% of 350,000 active; further: on the % scale 0 is the no-effect control and ±100 the full control effect; nearly all actives have a fitted effect of over 75% in size
#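 AlphaScreen detection with an anti-monomethyl H3K9 antibody quantified product after a 2 h room-temperature reaction containing 500 nM biotinylated H3K9 peptide, 20 µM SAM and 20 nM enzyme, which had been preincubated 15 min with compound.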
# BAZ2B block = blocks human BAZ2B; Q9UIF8; AlphaScreen BAZ2B-H3K14Ac peptide displacement; Potency, µM (titrated, usually from 114 µM), for the others: top-dose activity change, negative = inhibition, most hits filed as inhibitors; 4.4% of 360,000 active; AID 504333; further: on the % scale 0 is the no-effect control and ±100 the full control effect; nearly all actives have a fitted effect of over 60% in size
#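 AlphaScreen displacement of biotin-H3(5-23)K14Ac peptide (50 nM final) from BAZ2B (50 nM final) in PBS pH 7.4, 0.01% Tween-20; complex preformed 30 min RT, then compounds (top 110 uM) 30 min RT, beads 20 min dark.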
# JMJD2A Tudor inh = inhibitors of human JMJD2A Tudor domain. O75164. AlphaScreen JMJD2A-Tudor / H3K4me3 peptide binding. Potency, µM (top dose mostly 114 µM), for inactives: top-dose activity change, negative = inhibition, usual class: inhibitors. 4.4% of 390,000 active; further: on the % scale 0 is the no-effect control and ±100 the full control effect; nearly all actives have a fitted effect of over 50% in size
# HP1b chromo inh = HP1-beta chromodomain-methylated histone interaction inhibition; P83916; AlphaScreen HP1-beta / biotin-H3K9me3 peptide binding; Potency, µM (series often up to 114 µM), without a hit: top-dose activity change, negative = inhibition, hits mostly inhibitors; 0.56% of 390,000 active; AID 540317; further: nearly all actives have a fitted effect of over 70% in size
#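 AlphaScreen: HP1-beta (50 nM) preformed 30 min with biotin-H3(1-18)K9me3 peptide (50 nM) in PBS pH 7.4, 0.01% Tween-20. Compound added for 30 min at RT, then streptavidin donor/nickel chelate acceptor beads (10 ug/mL) for 30 min.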
# Starred values were filed as active, the others as inactive; ? = inconclusive; / = not tested or not shown; [ ] = dose if it differs, or a comment. The call rests on the fitted dose curve; in most records, active means well fitted inhibition curve with a large enough effect; inconclusive means small, poorly fitted or top-dose-only effect; inactive means no such curve, though single readings can be large or run the other way. Potency means the concentration at half of the fitted maximal effect.
SMILES,L3MBTL1 block,G9a inh,BAZ2B block,JMJD2A Tudor inh,HP1b chromo inh
S=C(c1ccc(-c2cc(Cl)ccc2Cl)o1)N1CCCCC1,-3.5%,?,28.2µM*,?,?
CCc1ccc(NC(=O)CN2C(=O)CC(c3ccccc3)Sc3ccccc32)cc1 (centres undefined),/,-16.6%[59 µM],-4.8%,-4.7%,22.3%
C[N+]1(CCCOC(=O)C2(c3ccccc3)CCCC2)CCOCC1,2.4%,7.94µM*,-7.8%,-12.8%,19.4%
OCCN1CCN(Cc2cccc(Oc3ccc(Cl)cc3)c2)CC1,2.4%,?,?,-19.5%,15.1%
Cc1cccc(NC(=O)CSC2=NN3CCCC(=O)N=C3S2)c1C,2.2%,3.7%,50.1µM*,?,2.2%
C/C(=N\NC(=S)Nc1ccc(C)cc1)c1cccc(N)c1,-13.6%,44.7µM*,?,?,-25.1%
CN(C)CCc1cc2c(c3c1ccc1ccccc13)OCO2,-3.8%,39.8µM*,?,-54.2%,?
Cc1ccc(-n2cc3c(c2-c2ccccc2Br)c(=O)n(C)c(=O)n3C)cc1N,/,?,50.1µM*,?,-7.5%
Nc1c(Cl)cc(N=Nc2ccccc2)cc1Cl,/,/,/,14.1µM*,?
CCC(C)(C)n1nnnc1C(c1cc2cccc(C)c2[nH]c1=O)N1CCCC1 (centres undefined),-4.8%,11.2µM*,-27.7%,-30.5%,11.8%
Cc1c(Cl)cccc1NC(=S)N1CCC(N(C)CC2CCCO2)CC1 (centres undefined),/,33.7%[59 µM],-17.6%,-0.7%,30.9%
Cn1nc(-c2ccncc2)nc2c(=O)n(C)c(=O)nc1-2,/,/,/,2.3%[57.1 µM],29.0%[57 µM]
COc1ccc([C@@H]2CC(=O)c3c(O)cc(O[C@@H]4O[C@H](CO[C@@H]5O[C@@H](C)[C@H](O)[C@@H](O)[C@H]5O)[C@@H](O)[C@H](O)[C@H]4O)cc3O2)cc1O,/,-27.2%[12.7 µM],50.1µM*,?,-14.1%
Cn1c(CN2CCCCC2)c(C#N)c2ccccc21,1.7%,28.2µM*,6.0%,7.3%,30.8%
COc1ccc(Cc2c(O)nc(SCC(=O)NC34CC5CC(CC(C5)C3)C4)[nH]c2=O)cc1,7.7%,44.7µM*,?,-16.7%,29.8%
CC(C)N1CCN(S(=O)(=O)c2ccc3ccccc3c2)CC1,-1.0%,/,?,15.8µM*,?
COc1ccc(C(=O)N(C)C2CCCN(Cc3ccccc3F)C2)cc1C (centres undefined),49.8%,/,16.3%,-15.1%,14.4%
Cc1cccc(NC(=O)CSc2nnc(C)c(=O)n2N)c1,/,17.5%,/,-4.2%,20.9%
O=C(O)c1ccc(N2C(=O)/C(=C\c3ccccc3)N=C2c2ccccc2)cc1,/,17.3%[59 µM],-15.3%,-0.7%,48.8%
COc1ccc(S(=O)(=O)Nc2ccc(O)c3ccccc23)cc1,28.2µM*,?,39.8µM*,31.6µM*,?
Cc1ccc2c(c1)NC(=O)C(CC(=O)NCCCN1CCCCC1C)O2 (centres undefined),/,?,-5.3%,-23.9%,36.3%
Cc1cc(NC(=O)c2cncc(Br)c2)n(-c2ccccn2)n1,/,12.0%,50.1µM*,-6.2%,29.4%
COc1ccc(N=NC2C(=O)N(c3ccccc3)N=C2C)cc1 (centres undefined),/,?,1.58µM*,7.94µM*,7.08µM*
O=C(O)c1cccc(S(=O)(=O)N2CCN(C(c3ccccc3)c3ccccc3)CC2)c1,-5.7%,35.5µM*,?,-15.4%,24.1%
Cc1cc(-c2ccc(C)c(S(=O)(=O)NC(c3cccs3)C(C)C)c2)on1 (centres undefined),/,-3.1%[59 µM],-12.2%,-14.6%,7.6%
SMILES,L3MBTL1 block,G9a inh,BAZ2B block,JMJD2A Tudor inh,HP1b chromo inh
CCc1ccc(NC(=O)c2cc(C(C)=O)n3ccccc23)cc1,/,1.3%[59 µM],-0.3%,-4.5%,62.5%
CCCn1cc(S(=O)(=O)c2cccc(Cl)c2)c(=O)c2cc(F)c(N3CCCC3)cc21,/,1.4%[59 µM],6.0%,10.6%,43.6%
Cc1cccc(S(=O)(=O)N2CCN(S(=O)(=O)c3ccc4c(c3)OCCO4)CC2)c1,/,/,/,-13.7%,/
Cc1ccc(NC(=S)N(CCCN2CCOCC2)Cc2ccccn2)cc1,-1.9%,-12.1%[59 µM],2.4%,-2.0%,35.1%
COc1ccc(NC(=O)c2oc3ccccc3c2NC(=O)C23CC4CC(CC(C4)C2)C3)c(OC)c1,/,9.1%[59 µM],-15.8%,-15.2%,24.6%
Cn1c(=O)c2c(-c3ccccc3)n(Cc3ccccn3)cc2n(C)c1=O,/,?,50.1µM*,-29.3%,47.5%
CCOC(=O)c1sc(N2C(=O)C(O)=C(C(=O)c3ccc(C)o3)C2c2ccc(OC)c(OC)c2)nc1C (centres undefined),/,24.4%,-25.9%,-27.3%,8.5%
Cc1sc2c(c1C)C(=O)NC(c1ccccc1F)N2 (centres undefined),3.2%,10µM*,-27.1%,?,?
COc1ccc(C(=O)NNC(=O)CSc2nc(C(C)C)nc3ccccc23)cc1,/,9.3%,0.8%,-8.6%,36.0%
COC(=O)CCC(=O)OC1(C)C(=O)C=C2C=C(C3CC3)N(C3CC3)C=C2C1=O (centres undefined),/,31.8%[59 µM],-16.1%,-21.0%,12.6%
CCN(CC)CCN(C(=O)c1ccc2c(c1)CCCC2)c1nc2ccc(C)cc2s1,/,?,-38.9%,?,-10.0%
COc1ccc(NC(=O)CC2C(=O)N(Cc3ccccc3)C(=S)N2CCN2CCOCC2)cc1 (centres undefined),-8.0%,-4.8%,-35.3%,-21.8%,14.2%
Cc1ccc(C)c2[nH]c(=O)c(CN(CC3CCCO3)C(=S)NCc3ccco3)cc12 (centres undefined),/,44.7µM*,-31.1%,-17.6%,19.2%
COc1cccc(C(=O)N2CCN(Cc3ccco3)CC2)c1OC,2.6%,-0.3%[59 µM],-36.8%,?,?
O=C(C1CCN(Cc2cc(Cl)ccc2O)CC1)N1CCN(Cc2ccccc2)CC1,5.5%,?,?,3.55µM*,?
C/C(CC(=O)NC1CCCCC1)=N\NC(=O)c1ccccc1C,/,39.8µM*,-13.1%,7.0%,30.3%
COC(=O)c1ccc(NC(=S)N2CCN(C(=O)c3ccco3)CC2)cc1,/,31.6µM*,-20.5%,-6.9%,9.1%
Cc1nn(C)c(Oc2cccc(C(F)(F)F)c2)c1C#N,4.9%,9.2%,-0.2%,2.1%,46.9%
O=S(=O)(NC[C@@H]1CCC[C@H](CNS(=O)(=O)c2c(F)cccc2F)C1)c1ccc2c(c1)OCCO2,-1.7%,6.5%[12.7 µM],3.8%,-16.4%,/
Cc1cccc(C)c1Nc1c(-c2ccccn2)nc2c(C)cccn12,/,-37.6%[59 µM],?,10µM*,-18.3%
CCOC(=O)c1[nH]c2ccc(OC)cc2c1NC(=O)C(C)N1CCSCC1 (centres undefined),1.2%,?,/,/,/
CCc1nn(-c2ccccc2)c2nc(-c3cccc(OC)c3)c3cc(OC)c(OC)cc3c12,/,11.4%[59 µM],3.1%,-15.4%,-7.7%
CC(C)(CNc1ccc(C(F)(F)F)cc1[N+](=O)[O-])N1CCOCC1,/,70.8µM*,?,?,-11.1%
N#Cc1ccc(N2CCN(S(=O)(=O)c3ccc4c(c3)CC(=O)N4)CC2)cc1,/,/,/,-20.6%,/
